Out of some 360,000 compounds screened, about 7,500 (2.1%) were called active. Entries that show only a call come without a potency. Not shown: some 8% with an inconclusive outcome. The sample holds actives, similar compounds and a random draw of the others, so the mix is not that of the screen. The call rests on the fitted dose curve; in most records, active means well fitted cell-killing curve with a large enough effect; inconclusive means small, poorly fitted or top-dose-only effect, or effect the other way, or another doubt; inactive means no such curve, though single readings can be large or run the other way.
Assay: qHTS for induction of synthetic lethality in tumor cells producing 2HG: qHTS for the HT-1080-IDH1KD cell line
Details: HT-1080 IDH1 knockdown viability, ATP luminescence, 48 h; series mostly up to 46.1 µM
In short: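 After a 2 h attachment period, IDH1KD HT-1080 cells took pin-transferred compound for 48 h at 37 °C; ATP-based luminescence after 10 min room-temperature reagent incubation reported viability.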
Potency means the concentration at half of the fitted maximal effect.

| Structure (SMILES) | Potency | activity, negative = toxicity |
| --- | --- | --- |
| COc1cccc(OCc2cc(C(=O)N3CCN(C(=O)c4ccco4)CC3)no2)c1 | inactive | – |
| COc1ccc(OC)c(NC(=O)C2(C)CCN2C(=O)Cc2ccccc2)c1 (configuration not stated) | inactive | – |
| CCCCn1nnnc1C1(C)CCC(=O)N1Cc1ccc(OC)c(OC)c1 (configuration not stated) | inactive | – |
| COc1cccc(CNc2nc(NCc3ccccc3OC)nc3ccsc23)c1 | 23.1 µM (active) | – |
| O=C(Nc1ccc2nc3n(c(=O)c2c1)CCCC3)c1ccc(Cl)nc1 | inactive | – |
| CCC(CC)C(C(=O)NC1CCCC1)N1CCN(c2cc(C)nc3ccccc23)CC1 (configuration not stated) | inactive | – |
| CCCCc1ccc(S(=O)(=O)NC(=O)C2(C)CCN2C(=O)c2ccccc2)cc1 (configuration not stated) | inactive | – |
| O=[N+]([O-])c1c(NCCO)cc(Sc2nc3ccccc3s2)c2nonc12 | 3.16 µM (active) | – |
| COC(=O)c1cc(OC)ccc1-c1ccc(OC)cc1 | – | -0.423% [at 9.24 µM] (inactive) |
| Cc1ccc(-c2nc(-c3ccncc3)no2)c(C)c1 | inactive | – |
| CC(=O)Oc1ccc2c(c1)C(=O)c1ccccc1C2=O | inactive | – |
| CC1(C)CN(CCc2ccccc2)C(=O)[C@H]1CC(=O)Nc1ccc(Br)cc1 | inactive | – |
| CCOC(=O)c1c(C)nc2c(c1C)c(=O)oc1ccccc12 | inactive | – |
| Cn1nc(N)c2ncc(C(Cl)(Cl)Cl)nc21 | inactive | – |
| O=C1C(Sc2cccc(F)c2)=C[C@@]2(O)CC[C@@H](O)[C@]1(Sc1cccc(F)c1)[C@H]2O | inactive | – |
| CC(C)c1cc(CN2CCOCC2)cc(C(C)C)c1O | inactive | – |
| O=C1c2cccc3c([N+](=O)[O-])ccc(c23)C(=O)N1CC1CCCO1 (configuration not stated) | 18.4 µM (active) | – |
| O=C(/C=C/c1ccc(Cl)c([N+](=O)[O-])c1)c1ccc(O)cc1 | 11.6 µM (active) | – |
| CC(=O)Nc1cccc(-c2cc3nc(NCc4cccnc4)n(C)c(=O)c3s2)c1 | inactive | – |
| CCC(C(=O)OCC(=O)Nc1ccccc1-c1ccccc1)c1ccccc1 (configuration not stated) | inactive | – |
| O=C(NNC(=O)c1ccc(Cl)nc1)c1ccc(Br)cc1 | inactive | – |
| C=CCOc1ccccc1/C=N/NC(=O)Cc1ccccc1 | inactive | – |
| COc1ccc(C(O)c2nc(-c3ccc4c(c3)OCO4)cs2)cc1 (configuration not stated) | inactive | – |
| C[C@@H]1CN([C@@H](C)CO)S(=O)(=O)c2ccc(C#Cc3cccc(F)c3)cc2O[C@H]1CN(C)S(=O)(=O)c1cn(C)cn1 | inactive | – |
| CC(=O)c1cccc(-c2cnc3c(NC=O)cc(-c4ccc(N5CCN(C)CC5)cc4)cn23)c1 | inactive | – |

| Structure (SMILES) | Potency | activity, negative = toxicity |
| --- | --- | --- |
| CCOC(=O)C1=CC[C@@H](c2ccccc2)N(S(=O)(=O)c2ccc(C)cc2)[C@H]1c1cccc(OC)c1 | inactive | – |
| COCc1cccc(-c2csc(C(O)c3ccc(F)cc3)n2)c1 (configuration not stated) | inactive | – |
| COc1ccc(C2=NN(c3nc4ccccc4s3)C(=O)C2)cc1 | inactive | – |
| c1ccc(CNCc2ccc(CNCc3ccccc3)cc2)cc1 | inactive | – |
| CCc1ccc(-n2c(SCc3cc(=O)n4cc(Br)ccc4n3)nc3[nH]ncc3c2=O)cc1 | 18.4 µM (active) | – |
| CCCCCCCN=C(C)c1ccccc1O | inactive | – |
| O=C(c1snnc1-c1ccccc1)N1CCOCC1 | inactive | – |
| O=C(Nc1ccc2c(c1)CCC2)c1cccc(S(=O)(=O)N2CCN(c3ccc(F)cc3)CC2)c1 | inactive | – |
| Cc1ccccc1C(=O)N1CCN(c2ccc(NC(=O)c3cccs3)cc2)CC1 | inactive | – |
| COc1cc2c(cc1OC)CN(C(=O)c1cc(=O)c3ccccc3o1)CC2 | 5.8 µM (active) | – |
| OC(c1ccccc1)c1nc(/C=C/c2ccc(C(F)(F)F)cc2)cs1 (configuration not stated) | inactive | – |
| CC1=C(C(=O)N2CCOCC2)CC(CC(=O)NCc2cccc3ccccc23)C(=O)N1CCC1=CCCCC1 (configuration not stated) | inactive | – |
| COc1ccc(NC(=S)NCc2cccs2)c(OC)c1 | inactive | – |
| CC(C)C[C@@H]1COc2cc(N3CCC[C@@H]3CO)ccc2S(=O)(=O)N1 | inactive | – |
| CCN(CC)CCOCCOc1ccc(Cl)c2ccccc12 | inactive | – |
| CCOc1c(OC)cc(C2C(C#N)=C(N)Oc3n[nH]c(-c4ccncc4)c32)cc1OC (configuration not stated) | inactive | – |
| O=C(NN=Cc1ccccc1O)NN=Cc1ccccc1O | 8.2 µM (active) | – |
| Cc1ccc(CS(=O)(=O)c2ncc(Cl)c(C(=O)Nc3nnc(C)s3)n2)cc1 | 20.6 µM (active) | – |
| COc1ccc(Nc2ccc3ccccc3c2)cc1 | inactive | – |
| CC(C)c1cc(Cn2c3ccccc3c(=O)n2C(C)Cn2cc(C3CC3)nn2)on1 (configuration not stated) | inactive | – |
| COc1ccc(CNC(=O)CCN2C(=O)c3ccccc3C2=O)cc1 | inactive | – |
| CC/C(=N\NC(=S)NC(C)C)c1ccc(OC(F)F)cc1 | inactive | – |
| COc1ccccc1N1CCN(C(=O)c2ccc(Cl)c(S(=O)(=O)N3CCCC3)c2)CC1 | inactive | – |
| COc1ccc(-c2cnc3c(c2)C(=O)N([C@H](C)CO)C[C@@H](C)[C@H](CN(C)Cc2ccccc2)O3)cc1 | inactive | – |
| CC1(C(=O)NS(=O)(=O)C2CC2)CCCN(C(=O)CSc2ccccc2)C1 (configuration not stated) | inactive | – |

| Structure (SMILES) | Potency | activity, negative = toxicity |
| --- | --- | --- |
| CCC1NC(=O)c2cccnc2-n2c1nc1ccc(C)cc1c2=O (configuration not stated) | inactive | – |
| CC(C)/C=N/NC(=O)c1cc(Br)ccc1O | inactive | – |
| Cc1ccc(S(=O)(=O)/N=C2\C=C(NS(=O)(=O)c3ccc(C)cc3)C(=O)c3ccccc32)cc1 | inactive | – |
| Cc1cc(NC(=O)/C=C/C(=O)N(c2ccccc2C)C(C(=O)NC2CCCC2)c2ccc(F)cc2)no1 (configuration not stated) | 10 µM (active) | – |
| CCN(CCN(C)C)C(=O)c1ccc2nc(C)c(N(C)C(=O)CCc3ccccc3)n2c1 | inactive | – |
| Cc1cc(C(=O)OCC(=O)NCc2ccco2)c(C)n1-c1ccccc1 | 3.66 µM (active) | – |
| O=S1(=O)CC(N2CCN(Cc3ccccc3F)CC2)CN1Cc1cn(Cc2ccccc2)nn1 (configuration not stated) | inactive | – |
| c1csc(CN2CCN(Cc3cccs3)C2c2cccs2)c1 | – | -1.16% [at 9.24 µM] (inactive) |
| COC(=O)c1ccc(-c2c(-c3ccccc3)ncc3cc(OC)c(OC)cc23)cc1 | inactive | – |
| C[C@@H]1CN([C@H](C)CO)C(=O)c2cc(Br)cnc2O[C@@H]1CN(C)Cc1cncnc1 | inactive | – |
| Oc1ccc(-c2nnc(Nc3ccccc3)c3ccccc23)cc1 | inactive | – |
| CCn1c(/C=C/c2ccc([N+](=O)[O-])o2)nc2ccccc2c1=O | 2.59 µM (active) | – |
| CCOc1ccc(CCNC(=O)COC(=O)c2ccc(C)c(S(=O)(=O)N3CCOCC3)c2)cc1OCC | inactive | – |
| C[C@H]1CN([C@@H](C)CO)C(=O)c2cc(-c3ccccc3F)cnc2O[C@H]1CN(C)C(=O)C1CCOCC1 | inactive | – |
| Cc1cccc(CN2CCC(CNC(=O)Nc3ccc(F)c(Cl)c3)CC2)c1 | 14.6 µM (active) | – |
| CCCCN(C(C)=O)c1ccc2c(c1)C1CC2CCN1Cc1ccccc1 (configuration not stated) | inactive | – |
| c1ccc(Cn2nnc3c(N4CCCCC4)ncnc32)cc1 | inactive | – |
| COc1ccc(-c2ccc(C(=O)NCCN3CCOCC3)c3occc23)c(C)c1 | 18.4 µM (active) | – |
| CC(=O)NN=C(C)c1ccc(NC(=O)C2CC2)cc1 | inactive | – |
| Cc1ccc(S(=O)(=O)Nc2nc(C)cc(-n3nc(C)cc3C)n2)cc1 | 15.8 µM (active) | – |
| NS(=O)(=O)c1ccc(CNC(=O)c2cc(S(=O)(=O)N3CCOCC3)ccc2N2CCCC2)cc1 | inactive | – |
| CC(C)CC1C(=O)N(Cc2cn(Cc3ccco3)nn2)CCS(=O)(=O)N1Cc1ccc(-c2ccc(Cl)c(Cl)c2)cc1 (configuration not stated) | 18.4 µM (active) | – |
| O=C1c2cccnc2C(=O)N1Cc1cccs1 | inactive | – |
| CC(OC(=O)c1cccnc1Cl)C(=O)NC1CCCCC1 (configuration not stated) | inactive | – |
| COc1ccc(COC[C@H](CC(C)C)N2CCN(C(=O)c3cccc(C(F)(F)F)c3)CCC2=O)cc1 | inactive | – |

| Structure (SMILES) | Potency | activity, negative = toxicity |
| --- | --- | --- |
| CCCc1ccc(S(=O)(=O)N2CCN(C(=O)c3cc(C)on3)CC2)cc1 | inactive | – |
| COc1ccc(NC(=O)CN2C(=O)NC(C)(c3ccccc3)C2=O)cn1 (configuration not stated) | inactive | – |
| COc1cc(CN2CCC(n3nccc3NC(=O)CCCc3ccccc3)CC2)ccc1O | inactive | – |
| CC1(C)CC(N2CCN(C(c3ccccc3)c3ccccc3)CC2)=CC(=[N+]2CCCCC2)C1 | 2.59 µM (active) | – |
| CN(C)CCNC(=O)c1ccc(Cl)c2cc3ccccc3nc12 | 10.3 µM (active) | – |
| COC(=O)[C@@]1(Cc2ccc(F)cc2)[C@H]2c3cc(C(=O)N(C)C)n(CCc4c[nH]c5ccc(OC)cc45)c3C[C@H]2CN1C(=O)c1ccccc1 | inactive | – |
| COc1cccc(-n2c(SCC(=O)NC3CCS(=O)(=O)C3)nc3ccccc3c2=O)c1 (configuration not stated) | inactive | – |
| Nc1nc2c(ncn2[C@@H]2O[C@H](CNS(=O)(=O)N3CCc4ccccc4C3)[C@@H](O)[C@H]2O)c(=O)[nH]1 | inactive | – |
| CC(=O)Nc1ccc(NC(=O)COC(=O)c2ccccc2C(=O)c2ccccc2)cc1 | inactive | – |
| CCCS(=O)(=O)NC(=O)C1(C)CCN(C(=O)c2sccc2C)C1 (configuration not stated) | inactive | – |
| OC(c1ccccc1)c1nc(-c2cnc3ccccc3c2)cs1 (configuration not stated) | inactive | – |
| COc1ccc(-c2c(C#N)cnc(C)c2C)c(O)c1OC | inactive | – |
| O=C(Nc1ccncc1)c1ccc(Cl)c([N+](=O)[O-])c1 | inactive | – |
| C[C@H](CO)N1C[C@H](C)[C@@H](CN(C)C(=O)C2CCCCC2)OCc2cnnn2CCCC1=O | inactive | – |
| O=C1OCCC1=COCCCCOC=C1CCOC1=O | inactive | – |
| COC(=O)C1=CN(Cc2ccc(OC)c(OC)c2)C=C(C(=O)OC)C1c1cccs1 | inactive | – |
| CCOc1cc(/C=C(\C#N)c2nc(-c3cccs3)c(NC(C)=O)s2)ccc1O | 2.91 µM (active) | – |
| COc1ccc(CCn2c3c(c(=O)[nH]c2=S)CN(C(C)C)CN3)cc1OC | inactive | – |
| Cc1oc2c(c1C(=O)N1CCOCC1)C(=O)c1ccccc1C2=O | 9.2 µM (active) | – |
| CCOC(=O)COc1nc(C)cc(C(F)(F)F)c1C#N | inactive | – |
| O=C(COC(=O)c1ccc([N+](=O)[O-])cc1Cl)NC(=O)c1ccccc1 | inactive | – |
| CC1(C(=O)NS(=O)(=O)c2ccc3ccccc3c2)CCN1C(=O)C1(c2ccc(Cl)cc2)CCC1 (configuration not stated) | inactive | – |

Reference: PubChem BioAssay AID686971 (National Center for Advancing Translational Sciences (NCATS), 2013)
